The values that follow come from the supplement of paper PMC8728848.

What all share (assay): glycan array binding signal (z-score within array); higher = stronger binding
What all share (conditions): glycan notation: IUPAC condensed, linker removed

The target in test [1] is GlcNAc(a1-4)Gal(b1-4)GlcNAc(b1-3)Gal(b1-4)GlcNAc(b1-3)Gal(b1-4)GlcNAc. Put shortly: (§1)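 Columns mapping to the same glycan were averaged after glycan names were converted to IUPAC-condensed notation. The data come from 3228 arrays in the Consortium for Functional Glycomics database, limited to those with an available protein sequence. Binding is reported as a within-array Z-score averaged across arrays of one protein sequence and across linkers.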

Test [2] concerns the target GlcNAc(a1-4)Gal(b1-4)GlcNAc(b1-3)Gal(b1-4)[Fuc(a1-3)]GlcNAc(b1-3)Gal(b1-4)[Fuc(a1-3)]GlcNAc. In outline: as §1
The target in test [3] is GlcNAc(b1-2)Man(a1-3)[GlcNAc(b1-4)][GlcNAc(b1-2)Man(a1-6)]Man(b1-4)GlcNAc(b1-4)[Fuc(a1-6)]GlcNAc. Put shortly:
as §1

For test [4], the target named is GlcNAc(b1-3)Gal(b1-4)GlcNAc. Put shortly:
as §1

For test [5], the target named is GlcNAc(b1-3)Gal(b1-4)GlcNAc(b1-3)Gal(b1-4)GlcNAc(b1-2)Man(a1-3)[GlcNAc(b1-3)Gal(b1-4)GlcNAc(b1-3)Gal(b1-4)GlcNAc(b1-2)Man(a1-6)]Man(b1-4)GlcNAc(b1-4)GlcNAc. In outline:
as §1

The target of test [6] is GlcNAc(b1-3)Gal(b1-4)GlcNAc(b1-3)Gal(b1-4)GlcNAc(b1-2)Man(a1-3)[GlcNAc(b1-3)Gal(b1-4)GlcNAc(b1-3)Gal(b1-4)GlcNAc(b1-2)Man(a1-6)]Man(b1-4)GlcNAc(b1-4)[Fuc(a1-6)]GlcNAc. In outline:
as §1

Test [7] addresses GlcNAc(b1-3)Gal(b1-4)GlcNAc(b1-3)Gal(b1-4)GlcNAc(b1-3)Gal(b1-4)GlcNAc(b1-2)Man(a1-3)[GlcNAc(b1-3)Gal(b1-4)GlcNAc(b1-3)Gal(b1-4)GlcNAc(b1-3)Gal(b1-4)GlcNAc(b1-2)Man(a1-6)]Man(b1-4)GlcNAc(b1-4)[Fuc(a1-6)]GlcNAc. In outline:
as §1

Test [8] addresses GlcNAc(b1-3)Gal(b1-4)GlcNAc(b1-3)Gal(b1-4)GlcNAc(b1-3)Gal(b1-4)GlcNAc(b1-3)Gal(b1-4)GlcNAc(b1-2)Man(a1-3)[GlcNAc(b1-3)Gal(b1-4)GlcNAc(b1-3)Gal(b1-4)GlcNAc(b1-3)Gal(b1-4)GlcNAc(b1-3)Gal(b1-4)GlcNAc(b1-2)Man(a1-6)]Man(b1-4)GlcNAc(b1-4)GlcNAc. Put shortly: as §1
The target of test [9] is GlcNAc(b1-3)Gal(b1-4)GlcNAc(b1-3)Gal(b1-4)GlcNAc(b1-3)Gal(b1-4)GlcNAc(b1-3)Gal(b1-4)GlcNAc(b1-2)Man(a1-3)[GlcNAc(b1-3)Gal(b1-4)GlcNAc(b1-3)Gal(b1-4)GlcNAc(b1-3)Gal(b1-4)GlcNAc(b1-3)Gal(b1-4)GlcNAc(b1-2)Man(a1-6)]Man(b1-4)GlcNAc(b1-4)[Fuc(a1-6)]GlcNAc. Put shortly: as §1
The next test addresses GlcNAc(b1-3)GalNAc. In outline:
as §1

Test [10] concerns the target GlcNAc(b1-3)[GlcNAc(b1-4)][GlcNAc(b1-6)]GlcNAc. In outline:
as §1

For another test, the target named is GlcNAc3Prop(b1-4)GlcNAc. In outline: as §1
The target of test [11] is Neu5Ac(a2-3)Gal(b1-3)GalNAc(b1-3)Gal(a1-4)Gal(b1-4)Glc. In outline: as §1
Test [12] concerns the target Neu5Ac(a2-3)Gal(b1-3)GalNAc(b1-4)[Neu5Ac(a2-8)Neu5Ac(a2-3)]Gal(b1-4)Glc. In outline:
as §1

Test [13] deals with Neu5Ac(a2-3)Gal(b1-3)[Fuc(a1-4)]GlcNAc. In outline:
as §1

The next test has as its target Neu5Ac(a2-3)Gal(b1-4)Glc. Put shortly:
as §1

Test [14] addresses Neu5Ac(a2-3)Gal(b1-4)GlcNAc. In outline:
as §1

In test [15] the target is Neu5Ac(a2-3)Gal(b1-4)GlcNAc(b1-2)Man(a1-3)[GlcNAc(b1-4)][Neu5Ac(a2-3)Gal(b1-4)GlcNAc(b1-2)Man(a1-6)]Man(b1-4)GlcNAc(b1-4)GlcNAc. Put shortly: as §1
Test [16] deals with Neu5Ac(a2-3)Gal(b1-4)GlcNAc(b1-2)[Neu5Ac(a2-3)Gal(b1-4)GlcNAc(b1-6)]Man(a1-6)[Neu5Ac(a2-3)Gal(b1-4)GlcNAc(b1-2)Man(a1-3)][GlcNAc(b1-4)]Man(b1-4)GlcNAc(b1-4)GlcNAc. Put shortly:
as §1

A further test deals with Neu5Ac(a2-6)Gal(b1-4)Glc. Put shortly: as §1
The target in test [17] is Neu5Ac(a2-6)Gal(b1-4)GlcNAc(b1-2)Man(a1-3)[Neu5Ac(a2-3)Gal(b1-4)GlcNAc(b1-2)Man(a1-6)]Man(b1-4)GlcNAc(b1-4)GlcNAc. In outline: as §1
Test [18] deals with Neu5Ac(a2-6)Gal(b1-4)GlcNAc(b1-3)Gal(b1-4)GlcNAc(b1-3)Gal(b1-4)GlcNAc(b1-2)Man(a1-3)[Neu5Ac(a2-6)Gal(b1-4)GlcNAc(b1-3)Gal(b1-4)GlcNAc(b1-3)Gal(b1-4)GlcNAc(b1-2)Man(a1-6)]GalNAc. In outline:
as §1

The target of test [19] is Neu5Ac(a2-6)GalNAc(b1-4)GlcNAc. In outline: as §1
In test [20] the target is Neu5Gc(a2-8)Neu5Gc(a2-3)Gal(b1-4)GlcNAc(b1-3)Gal(b1-4)GlcNAc. Put shortly:
as §1

This excerpt belongs to a sample that is enriched for the strongest signals.

B1: rAAL-2 (Agrocybe aegerita) (protein)
chain: MTSNVITQDLPIPVASRGFADIVGFGLDGVVIGRNAVNLQPFLAVKNFAQNAGGWLTTKHVRLIADTTGTGKGDIVGFGNAGVYVSVNNGKNTFADPPKMVIANFGYDAGGWRVEKHLRYLADIRKIGRADIIGFGEKGVLVSRNNGGLNFGPATLVLKDFGYDAGGWRLDRHLRFLADVTGNGHLDIVGFGDKHVFISRNNGDGTFAPAKSVIDNFCIDAGGWKIGDHPRFVADLTGDGTADIIGCGKAGCWVALNNGGGVFGQVKLVINDFGTDKGWQAAKHPRFIADLTGNGRGDVVGFGNAGVYVALNNGDGTFQSAKLVLKDFGVQQGWTVSKHRRFVVDLTGDGCADIIGFGEKETLVSYNDGKGNFGPVKALTNDFSFSGGKWAPETTVCWMANLDSSRH
For B1, the “glycan array binding signal (z-score)” value in [1] is 6.15; in test [2] it was 3.9; in test [3] it was -0.068; in [4] it was 4.11; in test [5] it was 3.92; in test [6], 4.05. The “glycan array binding signal (z-score)” value was 4.52 in test [7]; 4.12 in test [8]; 3.97 in [9]; 0.798 with GlcNAc(b1-3)GalNAc; -0.339 in test [10]; 0.177 in the test with GlcNAc3Prop(b1-4)GlcNAc. The “glycan array binding signal (z-score)” value in test [11] was -0.228; in test [12] it was -0.103; in test [13], -0.392; with Neu5Ac(a2-3)Gal(b1-4)Glc, -0.151; in test [14] it was -0.177; in test [15], -0.314. The “glycan array binding signal (z-score)” value in test [16] is -0.33; in the test with Neu5Ac(a2-6)Gal(b1-4)Glc, -0.303; in test [17], -0.237; in test [18] it was 0.107; in test [19], -0.288; in test [20], -0.178.
